PubChem BioAssay AID624352 (Sanford-Burnham Center for Chemical Genomics, 2012)
Among all 360,000 compounds or so, about 2,600 (0.72%) were called active. Many of the other results were omitted from the sample, so actives are more common in it than they were. Unmarked numbers belong to inactive results.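 Rule for the calls: active = inhibition of the luminescence signal of 40% or more relative to plate controls, in a single-dose primary screen at 18.75 µM; inactive = the rest.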

test: blockers of HIF-2a driven luciferase – luminescence, 786-0 RCC cells, primary screen (AID 624352); conditions: 786-0 RCC cells HIF-2a reporter, overnight, at 18.8 µM, hits give high values

Compared with CCCNC(=O)c1ccccc1NC(=O)CSCc1ccc(OC)cc1, COc1ccc(NC(=O)CCCN2C(=O)C(c3ccccc3)Oc3cccnc32)cc1 (centres undefined) is lower in inhibition: 19% for the first, 0.775% for the second.

Going from Cc1ccccc1C(=O)N1CCC(C(=O)Nc2ccc(S(=O)(=O)N(C)C(C)C)cc2)CC1 to Cc1ccc(NC(=O)N2CCC(C(=O)NCc3ccc(F)cc3)CC2)cc1, the inhibition falls from 16.4% to 11.1%.

First: CC=CCn1c(SCCCc2ccccc2)nc2c1c(=O)[nH]c(=O)n2C
Second: Cc1nc(SCC(=O)c2ccccc2)c([N+](=O)[O-])[nH]1
The inhibition of the first is lower: 3.87% for the first, 8.52% for the second.

First: O=C(CCC(=O)NNc1nc2ccccc2c2nc(-c3ccccc3)nn12)NCCCN1CCCC1=O
Second: CCc1ccc(CNC(=O)C2CCCN(c3nc4ccccc4o3)C2)cc1 (centres undefined)
The inhibition of the first is lower: -19.4% for the first, 12.9% for the second.

First: COCCNC(=S)Nc1cc(S(=O)(=O)N2CCOCC2)ccc1N1CCCCC1
Second: Cc1cccc(OCCC(=O)Nc2cc(S(=O)(=O)N3CCCCC3)ccc2N2CCOCC2)c1
The inhibition of the first is higher: 11.9% for the first, -42.8% for the second.

Going from CCn1cc(CNC(=O)c2cc([N+](=O)[O-])c(C)c([N+](=O)[O-])c2)cn1 to CCc1ccc(CNC(=O)C2CC(=O)N(CCc3ccc(C)cc3)C2)cc1 (centres undefined), the inhibition falls from 8.39% to -8.53%.

Compared with O=C(CN1CCN(Cc2ccccc2)CC1)Nc1ccc(F)c(F)c1, O=C(CN1CCN(c2ccccn2)CC1)NCc1cccs1 is higher in inhibition: -1.13% for the first, 4.32% for the second.

Compared with O=C(CNCc1ccc(Cl)cc1)Nc1cccc(C(=O)O)c1, C/C(=C\C(=O)c1ccccc1)Nc1cccc(O)c1 is lower in inhibition: 2.72% for the first, -359% for the second.

Going from O=C(NCc1cccs1)c1ccc(CS(=O)Cc2ccccc2Cl)o1 (centres undefined) to CC1(C(=O)NS(=O)(=O)Cc2cccc(Cl)c2)CCN1C(=O)Cc1ccccc1 (centres undefined), the inhibition rises from -0.00949% to 12.1%.

First: CCOC(=O)c1sc(/N=C/C2=C(O)CC(C)(C)CC2=O)c(C(=O)OCC)c1C
Second: CCOC(=O)c1c(C)oc(C)c(C(=O)OCC)c1=O
The inhibition of the first is lower: -268% for the first, 0.843% for the second.

Going from CC(C)C1Nc2c(C(=O)O)cccc2C(Nc2ccccc2C(=O)O)C1(C)C (centres undefined) to CC1(C(=O)O)CCN1C(=O)/C=C/c1ccccc1 (centres undefined), the inhibition falls from 19% to 3.94%.

First: O=C(COC(=O)CC1CC2CCC1C2)NC(=O)NC1CCCC1 (centres undefined)
Second: C[C@@H]1NC(=O)c2cc([N+](=O)[O-])cc(F)c2NCCC[C@@H](C(N)=O)NC(=O)[C@H](CC(N)=O)NC1=O
The inhibition of the first is higher: 11.3% for the first, 9.38% for the second.

First: Cc1cc(Br)cn2c(Cc3ccccc3C(F)(F)F)c(C3CCCCC3)nc12
Second: O=c1cc(C(F)(F)F)[nH]c(=O)n1C1CCCCC1
The inhibition of the first is higher: 7.15% for the first, 3.85% for the second.

First: COc1cc2c(cc1OC)C(Nc1ccc(S(N)(=O)=O)cc1)=NC(C)(C)C2
Second: COc1ccc(OC)c(NC(=O)C2CCCN2S(=O)(=O)c2cccc3nsnc23)c1 (centres undefined)
The inhibition of the first is lower: 8.2% for the first, 16.7% for the second.

Compared with COc1cc2c(cc1OC)CC1(CCCCC1)N=C2, COc1cc(C=NC2CCCCC2)ccc1O is lower in inhibition: 10.1% for the first, 2.1% for the second.

Compared with CC(NC(=O)CC1SC(N)=NC1=O)c1ccccc1 (centres undefined), Cc1nn(-c2ccccc2)c(=O)c2noc(C)c12 is lower in inhibition: 6.27% for the first, 3.29% for the second.

Going from C[C@H]1CN([C@@H](C)CO)C(=O)CCCn2cc(nn2)CO[C@@H]1CN(C)S(=O)(=O)c1cccs1 to COc1ccc([N+](=O)[O-])cc1N(CC(=O)Nc1ccccc1C(=O)N1CCOCC1)S(C)(=O)=O, the inhibition falls from 6.28% to 3.69%.

First: O=c1onc(-c2c(F)cccc2F)n1-c1ccccc1Cl
Second: CN(C)S(=O)(=O)c1cc(NC(=O)CN2C(=O)NC3(CCCc4ccccc43)C2=O)ccc1Cl (centres undefined)
The inhibition of the first is lower: 11.8% for the first, 12.2% for the second.

Going from Cc1c[n+]([O-])ccc1[N+](=O)[O-] to CCCCNC(=O)OCCSCCS(=O)(=O)c1ccc(Cl)cc1, the inhibition rises from 3.58% to 10.7%.

First: COc1cccc(CNC(=O)C2CCCN(c3ncnc4c3nc3n4CCCCC3)C2)c1 (centres undefined)
Second: C/C(=C\c1ccccc1)C1NC(=O)c2c(sc3c2CCCC3)N1 (centres undefined)
The inhibition of the first is higher: 0.819% for the first, -140% for the second.

Going from CN1c2ccc(C=O)c3c(C=O)ccc(c23)N(C)C1(C)C to Cc1ccc(C)c(NC(=O)CN(C)C(=O)c2ccc3ncsc3c2)c1, the inhibition falls from 25.6% to 5.94%.

Going from CCOC(=O)c1[nH]c(C)c(C(=O)OCC(=O)N2c3ccccc3CC2C)c1C (centres undefined) to COc1ccc(CN2CCNC(=O)C2CC(=O)N(C)Cc2ccccn2)cc1OC (centres undefined), the inhibition rises from 2.58% to 9.28%.

Compared with COc1cc(/C=N/NC(=O)Nc2ccccc2)ccc1OCCOc1ccccc1C, CC(C)CN(C(=O)c1ccc2c(c1)OCO2)C1CCS(=O)(=O)C1 (centres undefined) is higher in inhibition: -9.55% for the first, 24.2% for the second.

With COc1ccc(/C=C2/SC(=O)N(CCCCCC(=O)Nc3ccccc3C(=O)O)C2=S)cc1 the inhibition was 84.2% (active).
In the case of NC1=CC(=O)C(=O)c2cccnc21, the inhibition is reported as 54.7% (active).
For CSc1nc(-c2ccccc2)nc(C(Cl)Cl)n1, the inhibition was 77.8% (active).
For O=C(CCl)Nc1cccc(CP(=O)(c2ccccc2)c2ccccc2)c1, the inhibition was 44.2% (active).
In the case of CC[C@@H]1Cc2cc(O)ccc2C2=C1c1ccc(O)cc1C[C@H]2CC, the inhibition is reported as 45.9% (active).
In the case of COc1cc2c(cc1O)C(SC)=NC(C)(C)C2, the inhibition is reported as 89.4% (active).
In the case of O=C(/C(=C/c1cccc(Cl)c1)c1nc2ccccc2[nH]1)c1ccccc1, the inhibition is reported as 92.8% (active).
With CCOc1ccc(CNC(=O)C2CCCN(c3nnc(C)c4c(C)n(-c5ccccc5)nc34)C2)cc1 (centres undefined) the inhibition was 40.7% (active).
In the case of CCc1ccc(CNC(=O)C2CCN(c3nnc(C)c4c(C)n(-c5ccc(C)cc5)nc34)CC2)cc1, the inhibition is reported as 54.1% (active).
With Cc1cc(C)nc(S/C=C/C(=O)c2ccccc2)n1 the inhibition was 69.1% (active).
In the case of CCOC(=O)c1c(C)[nH]c2c1-c1ccccc1C(=O)C2=O, the inhibition is reported as 96.1% (active).
For COc1ccc(C(=O)Nc2ccccc2C(=O)N/N=C/c2ccc(O)c(OC)c2)cc1, the inhibition was 69.5% (active).
In the case of Cc1[nH]c(=O)c(C(=O)/C=C/c2ccccc2)c2c1CCCC2, the inhibition is reported as 72.5% (active).
